Consider 37 compounds from PubChem BioAssay (EPA / NIEHS).

Activity calls are given as the source filed them. Rule for the calls: active = hit-call score of the fitted dose curve at least 0.9, where 1 is the maximum; inactive = score below 0.9.

Transcription factor E2F1 (Homo sapiens), sequence (Q01094 whole entry, looked up): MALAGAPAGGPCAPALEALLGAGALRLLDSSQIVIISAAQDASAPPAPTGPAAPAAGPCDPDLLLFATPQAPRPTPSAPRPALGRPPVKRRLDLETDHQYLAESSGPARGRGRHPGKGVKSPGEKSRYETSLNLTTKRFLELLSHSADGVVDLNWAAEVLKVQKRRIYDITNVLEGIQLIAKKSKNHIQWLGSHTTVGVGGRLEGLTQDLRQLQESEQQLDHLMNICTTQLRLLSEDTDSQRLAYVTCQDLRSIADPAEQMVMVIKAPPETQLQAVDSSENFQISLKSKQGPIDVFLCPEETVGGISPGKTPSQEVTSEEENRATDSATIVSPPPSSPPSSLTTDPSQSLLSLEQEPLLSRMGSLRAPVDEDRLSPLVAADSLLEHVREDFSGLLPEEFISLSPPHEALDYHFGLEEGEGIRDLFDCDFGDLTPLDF

The first experiment addresses Transcription factor E2F1 (Homo sapiens) (UniProt Q01094). Put plainly: ATG_E2F_CIS: Attagene CIS-FACTORIAL HepG2 Assay for human E2F Transcription Factor 1 (AID 2282935). The settings on record: HepG2 Attagene cis-reporter, E2F reporter RNA transcripts; actives raise or lower the signal. The method, boiled down: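 HepG2 cells transiently transfected with multiplexed cis-element reporter units, dosed for 24 h. Reporter mRNA measured by RT-PCR, 6-FAM primer-extension labeling, HpaI digestion and capillary electrophoresis; bidirectional fit versus DMSO baseline.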
Turning to `CC(Cl)COP(=O)(OCC(C)Cl)OCC(C)Cl` (stereo unspecified), the compound was classed as inactive.
On to `CCCCCCC=O`, for which the result was inactive.
Still for that read-out and setting: then `CCCCCCOc1ccc(N)cc1`, with “inactive”; and `C=CC(C)(CCC=C(C)C)OC(=O)C=Cc1ccccc1` (stereo unspecified), with “inactive”; and `CCCCCCCCCCCCCC(=O)OC(C)C`, with “inactive”.
As to `CCCCCC(=O)OCC`, the result was inactive.
On the same count and under the same terms, then `CCCCCCCOC(=O)c1ccc(O)cc1`, with “inactive”; and `Cc1ccccc1CCO`, with “inactive”.
The same measure, in the same setting: the entry for `CCC(C)N` (stereo unspecified) is “inactive”.
With `COC(OC)(C(=O)c1ccccc1)c1ccccc1`, the outcome was inactive.
Take `[Cl][Eu]([Cl])[Cl]`: the compound was called inactive.
`Nc1ncnc2nc[nH]c12`: the compound was called inactive.
The same measure, in the same setting: the entry for `COc1ccc(C(=O)/C(Br)=C\C(=O)O)cc1` is “inactive”; for `CCN1CN(CC)CN(CC)C1` it is “inactive”; for `CCOC(=O)c1ccc(C)cc1` it is “inactive”.
The same measure, in the same setting: then `Cc1ccc(S(=O)(=O)N=C=O)cc1`, with “inactive”; and `C=C(C)C1CC=C(C)CC1` (stereo unspecified), with “inactive”; and `Cc1ccc2c(c1)CCCN2`, with “inactive”.
Take `COc1cc(C)ccc1O`: the outcome was inactive.
Same read-out and setting: then `C=CC(=O)OCCCCCCOC(=O)C=C`, with “inactive”; and `c1ccc2sc(SSN3CCOCC3)nc2c1`, with “inactive”.
On the same count and under the same terms, then `CCCCOCCOCCOC(C)=O`, with “inactive”; and `CC(=O)OCCc1ccccc1`, with “inactive”; and `CC(C)CC(=O)OCc1ccccc1`, with “inactive”.
`CC(=O)OC/C=C(/C)CCC=C(C)C`: the call was inactive.
Still for that read-out and setting: the entry for `CCCCCC1=CCCC1=O` is “inactive”; for `CCC(C)(O)CCCC(C)C` (stereo unspecified) it is “inactive”; for `COc1ccc(C(=O)c2ccccc2)c(O)c1` it is “inactive”.
For `CC(C)(CO)COC(=O)C(C)(C)CO`, the call was inactive.
On the same count and under the same terms, the entry for `Cc1c[nH]c(=O)[nH]c1=O` is “inactive”; for `CCOB(OCC)OCC` it is “inactive”; for `CC(=O)CCC1=C(C)CCCC1(C)C` it is “inactive”.
Same read-out and setting: the entry for `CCCCCCCCCCCC(C)=O` is “inactive”; for `O=C1CCCCCCCCCCC1` it is “inactive”; for `Nc1nc(N)nc(-c2ccccc2)n1` it is “inactive”.
Turning to `CCOC(=O)C1=NOC(c2ccccc2)(c2ccccc2)C1`, the compound was called inactive.
The same measure, in the same setting: then `Cc1c(O)cccc1O`, with “inactive”.

Test system in another experiment: not listed separately
Put plainly: ATG_E_Box_CIS: Attagene CIS-FACTORIAL HepG2 Assay for human Enhancer Box (E-box) (AID 2282936). The settings on record: HepG2 E-box cis-reporter transcription, actives raise or lower the signal. The method, boiled down:
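HepG2 cells transiently transfected with multiplexed cis-element reporter units sensing endogenous transcription factor activity; 24 h compound exposure. Reporter mRNA measured by RT-PCR, 6-FAM primer extension, HpaI digestion and capillary electrophoresis; bidirectional fit versus DMSO.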
As to `CC(Cl)COP(=O)(OCC(C)Cl)OCC(C)Cl` (stereo unspecified), the result was inactive.
With `C=CC(C)(CCC=C(C)C)OC(=O)C=Cc1ccccc1` (stereo unspecified), the outcome was inactive.
`CCCCCC(=O)OCC`: the outcome was inactive.
Regarding `CCCCCCCOC(=O)c1ccc(O)cc1`, the AC50 is 54.3 µM (active).
With `Cc1ccccc1CCO`, the outcome was inactive.
The same measure, in the same setting: the entry for `COC(OC)(C(=O)c1ccccc1)c1ccccc1` is “inactive”; for `[Cl][Eu]([Cl])[Cl]` it is “inactive”; for `CCOC(=O)c1ccc(C)cc1` it is “inactive”.
Take `Cc1ccc(S(=O)(=O)N=C=O)cc1`: the outcome was inactive.
Same read-out and setting: the entry for `C=C(C)C1CC=C(C)CC1` (stereo unspecified) is “inactive”; for `Cc1ccc2c(c1)CCCN2` it is “inactive”.
For `C=CC(=O)OCCCCCCOC(=O)C=C`, the AC50 is 100 µM (active).
Turning to `CC(C)CC(=O)OCc1ccccc1`, the result was inactive.
On the same count and under the same terms, then `CCC(C)(O)CCCC(C)C` (stereo unspecified), with “inactive”; and `COc1ccc(C(=O)c2ccccc2)c(O)c1`, with “inactive”; and `Cc1c[nH]c(=O)[nH]c1=O`, with “inactive”.
`CCOB(OCC)OCC`: the result was inactive.
Consider `CC(=O)CCC1=C(C)CCCC1(C)C`, for which the outcome was inactive.
In the case of `O=C1CCCCCCCCCCC1`, the outcome was inactive.
Take `Nc1nc(N)nc(-c2ccccc2)n1`: the outcome was inactive.
For the compound `CCOC(=O)C1=NOC(c2ccccc2)(c2ccccc2)C1`, the result was inactive.
The same measure, in the same setting: then `Cc1c(O)cccc1O`, with “inactive”.

Test system in another experiment: not listed separately
Put plainly: ATG_M_61_CIS: Attagene CIS-FACTORIAL HepG2 Assay for M61 Transcription Factor (Internal Marker) (AID 2282937). The settings on record: HepG2 Attagene CIS-FACTORIAL M61 internal marker reporter; actives raise or lower the signal. The method in brief:
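Multiplexed reporter mRNA assay, HepG2 human hepatoma cells, 24 h treatment. Signal: FAM-labelled, HpaI-digested RT-PCR fragments by CE. Fit: bidirectional, baseline DMSO.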
For `CC(Cl)COP(=O)(OCC(C)Cl)OCC(C)Cl` (stereo unspecified), the outcome was inactive.
Same read-out and setting: the entry for `CCCCCCC=O` is “inactive”; for `CCCCCCOc1ccc(N)cc1` it is “inactive”.
As to `C=CC(C)(CCC=C(C)C)OC(=O)C=Cc1ccccc1` (stereo unspecified), the result was inactive.
The same measure, in the same setting: the entry for `CCCCCCCCCCCCCC(=O)OC(C)C` is “inactive”; for `CCCCCC(=O)OCC` it is “inactive”.
The same measure, in the same setting: then `CCCCCCCOC(=O)c1ccc(O)cc1`, with “inactive”.
On the same count and under the same terms, the entry for `Cc1ccccc1CCO` is “inactive”; for `CCC(C)N` (stereo unspecified) it is “inactive”.
Take `COC(OC)(C(=O)c1ccccc1)c1ccccc1`: the call was inactive.
On to `[Cl][Eu]([Cl])[Cl]`, for which the compound was called inactive.
The same measure, in the same setting: the entry for `Nc1ncnc2nc[nH]c12` is “inactive”; for `COc1ccc(C(=O)/C(Br)=C\C(=O)O)cc1` it is “inactive”.
For the compound `CCN1CN(CC)CN(CC)C1`, the call was inactive.
The same measure, in the same setting: then `CCOC(=O)c1ccc(C)cc1`, with “inactive”; and `Cc1ccc(S(=O)(=O)N=C=O)cc1`, with “inactive”; and `C=C(C)C1CC=C(C)CC1` (stereo unspecified), with “inactive”.
Still for that read-out and setting: the entry for `Cc1ccc2c(c1)CCCN2` is “inactive”; for `COc1cc(C)ccc1O` it is “inactive”; for `C=CC(=O)OCCCCCCOC(=O)C=C` it is “inactive”.
Still for that read-out and setting: the entry for `c1ccc2sc(SSN3CCOCC3)nc2c1` is “inactive”; for `CCCCOCCOCCOC(C)=O` it is “inactive”.
For the compound `CC(=O)OCCc1ccccc1`, the outcome was inactive.
Still for that read-out and setting: then `CC(C)CC(=O)OCc1ccccc1`, with “inactive”; and `CC(=O)OC/C=C(/C)CCC=C(C)C`, with “inactive”; and `CCCCCC1=CCCC1=O`, with “inactive”.
On the same count and under the same terms, then `CCC(C)(O)CCCC(C)C` (stereo unspecified), with “inactive”; and `COc1ccc(C(=O)c2ccccc2)c(O)c1`, with “inactive”.
Still for that read-out and setting: the entry for `CC(C)(CO)COC(=O)C(C)(C)CO` is “inactive”; for `Cc1c[nH]c(=O)[nH]c1=O` it is “inactive”.
`CCOB(OCC)OCC`: the outcome was inactive.
The same measure, in the same setting: the entry for `CC(=O)CCC1=C(C)CCCC1(C)C` is “inactive”; for `CCCCCCCCCCCC(C)=O` it is “inactive”.
With `O=C1CCCCCCCCCCC1`, the compound was classed as inactive.
Regarding `Nc1nc(N)nc(-c2ccccc2)n1`, the compound was classed as inactive.
The same measure, in the same setting: the entry for `CCOC(=O)C1=NOC(c2ccccc2)(c2ccccc2)C1` is “inactive”.
Still for that read-out and setting: the entry for `Cc1c(O)cccc1O` is “inactive”.
